Source: PubChem BioAssay AID588814 (The Scripps Research Institute Molecular Screening Center, 2011)
Values joined by “and” are separate entries in the source; they are usually repeats but may differ in a detail not shown here. Equal values may be shown once. About 1,200 (0.33%) of roughly 360,000 compounds were called active.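 How the source made its calls: active means activation above the run's mean compound activation plus 3 SD (cut at about 16% in these data); inactive means the rest.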 Many of the other results were omitted from the sample, so actives are more common in it than they were.

target: Muscarinic acetylcholine receptor M1 (Homo sapiens) (UniProt P11229); assay: CHRM1 activation via calcium signal – Fluo-8 calcium fluorescence, CHO-K1 cells, HTS, primary screen (AID 588814); conditions: CHO-K1 hM1, Fluo-8 calcium fluorescence, agonist mode; at 3 µM; stronger effect = higher value; 0% DMSO, 100% acetylcholine EC100;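 further: peak over basal fluorescence ratio within a 140 s kinetic read after compound addition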
Sequence (P11229 whole entry, looked up): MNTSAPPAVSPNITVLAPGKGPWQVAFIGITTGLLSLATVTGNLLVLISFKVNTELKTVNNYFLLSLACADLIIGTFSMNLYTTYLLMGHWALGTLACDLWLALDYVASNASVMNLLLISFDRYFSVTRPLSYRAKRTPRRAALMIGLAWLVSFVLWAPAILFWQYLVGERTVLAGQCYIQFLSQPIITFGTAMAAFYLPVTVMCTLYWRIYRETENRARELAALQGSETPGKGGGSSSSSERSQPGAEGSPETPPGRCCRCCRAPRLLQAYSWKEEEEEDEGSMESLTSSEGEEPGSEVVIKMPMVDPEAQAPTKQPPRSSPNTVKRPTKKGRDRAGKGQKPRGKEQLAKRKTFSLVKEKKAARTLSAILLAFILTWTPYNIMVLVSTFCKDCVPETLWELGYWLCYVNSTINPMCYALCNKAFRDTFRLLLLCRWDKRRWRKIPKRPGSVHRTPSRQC

| Compound | activation |
| --- | --- |
| Fc1ccccc1COc1ccccc1CNCc1ccncc1 | -7.35% (inactive) |
| CCOC(=O)[C@H]1[C@H]2COc3cc(OC)ccc3[C@@H]2N2C(=O)N(c3ccc(Br)cc3)C(=O)[C@@]12C | -5.08% (inactive) |
| CC(=O)OC(C)C[N+](C)(C)C (centres undefined) | 115% (active) |
| CC(C)(C)NS(=O)(=O)NC(=O)C1=C(N2CCCC2)COC1=O | -5.28% (inactive) |
| COc1ccc(CNC(=O)CN(C(=O)c2csnn2)c2cnc3ccccc3c2)cc1 | -11.5% (inactive) |
| O=S(=O)(Nc1ccc(Cl)cn1)c1cnc(Cl)c(Br)c1 | -0.28% (inactive) |
| COc1cccc(NC(=O)N(C)C[C@@H]2Oc3ncc(Br)cc3C(=O)N([C@@H](C)CO)C[C@H]2C)c1 | -2.37% (inactive) |
| Cc1ccc(CN2C(=O)N/C(=C/c3cc(C)n(-c4ccccn4)c3C)C2=O)cc1 | -1.17% (inactive) |
| Cc1ccc(C2(C)NC(=O)N(CC(=O)N3CC(=O)Nc4ccccc43)C2=O)cc1 (centres undefined) | -1.27% (inactive) |
| CCOC(=O)C1(Cc2cccc(OC)c2)CCCN(S(=O)(=O)c2cccnc2)C1 (centres undefined) | -1.49% (inactive) |
| CN(C)c1ccc(/C=C2\NC(=S)N(Cc3ccccc3)C2=O)cc1 | 47.3% (active) |
| CCOc1ccc(Cn2nnc(C(=O)Nc3ccc(OC)cc3OC)c2N)cc1 | 17.4% (active) |
| Cc1ccc(S(=O)(=O)N(Cc2ccc(Cl)cc2)c2ccccc2C(=O)NCc2cccnc2)cc1 | -7.63% (inactive) |
| COC(=O)c1cc(C(=O)NC(C)C2CC3CCC2C3)cc([N+](=O)[O-])c1 (centres undefined) | -7.37% (inactive) |
| O=C(/C=C(O)/C=C/c1ccc(O)cc1)/C=C/c1ccc(O)cc1 | 30% (active) |
| CCCNC(=O)C1CC(=O)N(c2ccc(OCc3ccccc3)cc2)C1 (centres undefined) | 1.07% (inactive) |
| CC(=O)Nc1cccc(C(=O)OCC(=O)c2ccc3c(c2)OCO3)c1 | 6.09% (inactive) |
| Nc1c(C(=O)c2cccs2)sc2nsc(SCCN3CCCCC3)c12 | 40.6% (active) |
| Nc1ncnc2c1ncn2[C@@H]1O[C@H](CNC(=O)[C@H](N)Cc2cccnc2)[C@@H](O)[C@H]1O | -1.79% (inactive) |
| COCCCNC(=O)c1cccc2c(-c3ccc(O)c(OC)c3)coc12 | 0.67% (inactive) |
| CCOc1ccc(NC(=O)CC(Cc2ccc(Cl)cc2)C(=O)O)cc1 (centres undefined) | -7.97% (inactive) |
| O=C1Nc2ccc([N+](=O)[O-])cc2C1=Nc1cccc(CO)c1 | 0.24% (inactive) |
| CCN1/C(=C\c2ccc3ccccc3[n+]2CC)Sc2cc(C)ccc21 | 26.1% (active) |
| Cc1oc2nc(SCC(=O)Nc3ccc(S(N)(=O)=O)cc3)nc(NC(=O)c3ccccc3)c2c1C | -4.87% (inactive) |

| Compound | activation |
| --- | --- |
| C=CCNC(=S)N1CCc2[nH]c3ccccc3c2C1 | 2.34% (inactive) |
| COc1ccc(C2/C(=C(/O)c3ccc4c(c3)CC(C)O4)C(=O)C(=O)N2Cc2ccncc2)cc1 (centres undefined) | -3.47% (inactive) |
| Nc1ccc2nc3c(=O)[nH]c(=S)[nH]c3nc2c1 | 18.4% (active) |
| COc1cc(OC)cc(C(=O)NCC(=O)OCC(=O)NC(C)CCc2ccccc2)c1 (centres undefined) | -5.47% (inactive) |
| CC(C)(C)OC(=O)NC(Cc1ccccc1)C(=O)NC(CSC1CCCCO1)C(=O)NN (centres undefined) | -3.12% (inactive) |
| COc1ccc(Nc2nc(N)nc(CSC(=S)N3CCC(C)CC3)n2)cc1 | -4.28% (inactive) |
| CCCC1C(c2ccccc2)C(C#N)(C#N)C2(C#N)CC1(N)NC2=O (centres undefined) | -0.06% (inactive) |
| CN(CC(=O)NCCN1CCOCC1)S(=O)(=O)c1ccc(F)cc1 | -1.7% (inactive) |
| Nc1ncnc2c1ncn2[C@@H]1O[C@H](C(=O)NS(=O)(=O)c2c(Cl)nc3sccn23)[C@@H](O)[C@H]1O | -1% (inactive) |
| COc1ccc(C)cc1-n1nnnc1SCc1nc2ccccc2c(=O)[nH]1 | 16.2% (active) |
| CC1(c2ccc(Cl)cc2)NC(=O)N(CC(=O)c2ccc3c(c2)OCO3)C1=O (centres undefined) | 20.6% (active) |
| O=C(Nc1ccc(F)cc1)C1CCCN(S(=O)(=O)c2ccc(-n3cnnn3)cc2)C1 (centres undefined) | -3.35% (inactive) |
| O=c1c2ccccc2c(-c2ccccc2)nn1-c1ccccn1 | -1.79% (inactive) |
| CN(CCc1ccccc1)C(=O)c1cccc(NC(=O)Cc2cccc(NC(=O)C3CCCN(C(=O)CCc4ccccc4)C3)c2)c1 (centres undefined) | -7.79% (inactive) |
| CC(C)Cn1c(CCC(=O)O)ccc1-c1cccs1 | -4.32% (inactive) |
| O=c1[nH]c2ccccc2n1C1CCN(CCOc2ccccc2)CC1 | 75.4% (active) |
| O=C(c1cnccn1)N1CCN(S(=O)(=O)c2cccc(Cl)c2)CC1 | -0.88% (inactive) |
| Cc1ccc(C(=O)NC2CCN(C(=O)Nc3ccccc3Cl)CC2)cc1 | -1.42% (inactive) |
| Cc1c2cnn(CC(=O)NCc3ccccn3)c(=O)c2c(C)n1Cc1ccc(Cl)cc1 | 26% (active) |
| COc1ccc(C(=O)/C=C/Nc2ccccn2)cc1 | 55% (active) |
| O=C(c1ccccc1)c1cccn1CC(=O)N1CCN(c2ccc(F)cc2)CC1 | 0.36% (inactive) |
| COc1ccc(-n2c(-c3ccc(Cl)cc3)n[nH]c2=S)c(OC)c1 | -4.14% (inactive) |
| Nc1nc(SCC(=O)NNc2c(Cl)cc(Cl)cc2Cl)n[nH]1 | -4.83% (inactive) |
| Cc1cc2nc3c(=O)n(Cc4ccccc4)c(=O)[nH]c3nc2cc1N | 24.8% (active) |

| Compound | activation |
| --- | --- |
| Cc1ccc(Cn2c(C)c3cnn(CC(=O)NCc4ccccn4)c(=O)c3c2C)cc1 | 8.5% (inactive) |
| NS(=O)(=O)c1ccc(NC(=O)COC(=O)c2ccco2)cc1 | -0.06% (inactive) |
| O=C(NN1CCOCC1)c1cccc(F)c1 | -3.15% (inactive) |
| Cc1cc(C)c(/C=C2\C(=O)Nc3ccccc32)[nH]1 | 26.4% (active) |
| Cn1nccc1NC(=O)CC(CC(=O)O)c1ccccc1 (centres undefined) | 0.28% (inactive) |
| C=CCn1c(SCc2c(C(=O)OC)sc(N)c2C(=O)OC)nnc1-c1ccc(Cl)cc1 | 0% (inactive) |
| CCc1nc2c(OCCC3CCCCC3)cccn2c1N(C)C(=O)c1ccco1 | -9.74% (inactive) |
| O=C(Nc1cccc2c1CCCC2)C1CCN(C(=O)NC2CCCCC2)CC1 | -2.08% (inactive) |
| Cc1ccc(S(=O)(=O)N(CC(=O)Nc2cccnc2)c2ccc(Br)cc2)cc1 | -0.74% (inactive) |
| C[C@]12CCC(=O)C=C1C=CC1C2CC[C@@]2(C)C1CC[C@@]21CCC(=O)O1 (some centres undefined) | -6.36% (inactive) |
| Cc1cccc(NC(=O)c2ccc3c(=O)n(CC4CCCO4)c(=S)[nH]c3c2)c1 (centres undefined) | -0.37% (inactive) |
| NNC(=O)COc1ccc(C2SCCS2)cc1 | -1.63% (inactive) |
| Cc1nc2ccccc2n1C(=O)N1CCOCC1 | -1.92% (inactive) |
| CCOc1ccccc1NC(=S)NC(=O)CCc1ccccc1 | -3.2% (inactive) |
| CCOC1=C2[C@@H](CN(S(=O)(=O)c3ccc(C)cc3)[C@H]2c2ccccc2F)[C@H]2C(=O)N(Cc3ccccc3)C(=O)[C@H]2C1 | -5.09% (inactive) |
| c1ccc(CCC2=NCCn3cccc32)cc1 | -1.99% (inactive) and -6.48% (inactive) |
| Cc1[nH]c2ccccc2c1C(=O)COC(=O)c1c(-c2ccccc2)noc1C | -5.12% (inactive) |
| CN(CCO)C(=O)c1nc[nH]c1C(=O)N(C)Cc1ccccc1 | -4.9% (inactive) |
| Cc1ccc(-c2nnc(C)c(N3CC(C)OC(C)C3)n2)cc1 (centres undefined) | -3.38% (inactive) |
| O=C(CN1C(=O)CC(c2ccccc2)S(=O)(=O)c2ccccc21)NC1CCCC1 (centres undefined) | -3.97% (inactive) |
| CCOc1ccc(S(=O)(=O)Nc2ccc(C(=O)NCCCN3CCCC3=O)cc2)cc1 | -1.87% (inactive) |
| CC(C)c1ccc(NC(=O)Cn2ncc3ccccc32)cc1 | -2.42% (inactive) |
| COc1cc(NC(=O)CN2C(=O)NC(C)(c3ccc(OC(F)F)cc3)C2=O)cc(OC)c1OC (centres undefined) | 5.37% (inactive) |
| CCCOc1ccc(F)cc1-c1cc(C(=O)NCc2ccc(F)cc2)[nH]n1 | -7.18% (inactive) |

| Compound | activation |
| --- | --- |
| COc1ccc(C(=O)CN2C(=O)NC(C)(c3ccc(C)cc3)C2=O)cc1OC (centres undefined) | 16.2% (active) |
| c1ccc2c(c1)OCC(CNc1ncnc3nc[nH]c13)O2 (centres undefined) | 134% (active) |
| COc1cccc(C=CC(=O)C=CC=Cc2ccccc2)c1 | -0.1% (inactive) |
| CSc1nc2nc(-c3cccc(C(F)(F)F)c3)ccn2n1 | -3% (inactive) |
| Cc1cc(N/C=C\C(=O)c2ccc(Cl)c(Cl)c2)no1 | -3.12% (inactive) |
| COc1ccc(C(CCNCc2ccccc2F)c2ccc(F)cc2)cc1 (centres undefined) | -4.82% (inactive) |
| O=C(COC(=O)/C=C/c1cn(-c2ccccc2)nc1-c1cccnc1)Nc1ccc(Cl)cc1Cl | -5.6% (inactive) |
| Cc1ccc(O)c(-c2cc(C(=O)NCc3ccccc3)[nH]n2)c1 | -5.25% (inactive) |
| CC(NC(=O)CSc1nc2c(cc1C#N)CN(C)CC2)c1ccccc1 (centres undefined) | 18.6% (active) |
| CCN(CC)C(=O)C1=C(C)N(Cc2ccc(OC)cc2)C(=O)C(CC(=O)NCCCCc2ccccc2)C1 (centres undefined) | 23.1% (active) |
| O=C(CCNS(=O)(=O)c1ccc(Br)s1)NCc1ccccc1Cl | -1.35% (inactive) |
| CC(C)CNC(=O)C1CCCN(S(=O)(=O)c2ccc(-n3cnnn3)cc2)C1 (centres undefined) | -2.97% (inactive) |
| Cc1ccc(S(=O)(=O)N2CCN(C(=O)CN3C(=O)NC(C)(c4ccc(Cl)cc4)C3=O)CC2)c(C)c1 (centres undefined) | -3.67% (inactive) |
| Cc1onc(-c2ccccc2)c1C(=O)N1CCN(S(=O)(=O)c2ccccc2C(F)(F)F)CC1 | -3.88% (inactive) |
| COCCCNC(=O)C1CC(=O)N(c2ccc(C)cc2)C1 (centres undefined) | -2.9% (inactive) |
| CCc1ccc2oc(-c3ccc(N)cc3)nc2c1 | 6.55% (inactive) |
| CCOc1ccc(CCNC(=O)COC(=O)c2c(OC)cccc2OC)cc1OCC | 0.68% (inactive) |
| CCN(CC)c1ccc(C2C3CCCCC3(O)CCN2CC(=O)Nc2ccccc2)cc1 (centres undefined) | -4.34% (inactive) |
| COc1ccc(NC(=O)C2(C)Cc3c(-c4cccc(NC(C)=O)c4)ccnc3O2)cc1 (centres undefined) | -1.09% (inactive) |
| CCc1nc2ccc(C(=O)Nc3ccc(OC)c(OC)c3)cn2c1N(C)C(=O)c1cccc(OC)c1 | -2.95% (inactive) |
| Cc1cc(Br)cn2c(Cc3ccsc3)c(-c3ccc(C#N)cc3)nc12 | -1.39% (inactive) |
| O=C1NCCn2nc3ccccc3c21 | -2.22% (inactive) |
